{"source": "PubChem BioAssay (NCATS)", "note": "Inconclusive results are not listed. The source made the active and inactive calls. Calls come from the whole dose curve; as a rule, active = well fitted cell-killing curve with a large enough effect; inconclusive = small, poorly fitted or top-dose-only effect, or effect the other way; inactive = no such curve, though single readings can be large or run the other way. Potency is the fitted concentration of half-maximal effect.", "data": [{"experiment": "Quantitative High-Throughput drug screen in 47 multiple myeloma cell lines against the NCATS MIPE library collection: KMS27_JCRB cell viability assay (AID 1918970); note: nearly all actives have a fitted effect of over 30% in size", "conditions": "KMS27 myeloma cells, CellTiter-Glo ATP viability, 48 h; series mostly up to 45.8 µM; viability (% of DMSO): at the top concentration", "excerpt": "PI: Beverly A. Mock Ph.D.\nLaboratory of Cancer Biology and Genetics,\nCenter for Cancer Research, National Cancer Institute,\nNational Institute of Health, Bethesda, Maryland\nDrug resistance and disease progression are common in multiple myeloma (MM) patients, underscoring the need for new therapeutic combinations. […] We hypothesized that effective combinations would reduce MYC expression and enhance p16 activity. […] These preclinical data identify potentially useful drug combinations for evaluation in drug-resistant MM and reveal potential mechanisms of combined drug sensitivity.\nDescribed herein is the primary MIPE qHTS used to cherrypick compounds. Validated compounds were then further tested for potential synergistic activiy.\n[1] Peat TJ, Gaikwad SM, Dubois W, Gyabaah-Kessie N, Zhang S, Gorjifard S, Phyo Z, Andres M, Hughitt VK, Simpson RM, Miller MA, Girvin AT, Taylor A, Williams D, D'Antonio N, Zhang Y, Rajagopalan A, Flietner E, Wilson K, Zhang X, Shinn P, Klumpp-Thomas C, McKnight C, Itkin Z, Chen L, Kazandijian D, Zhang J, Michalowski AM, Simmons JK, Keats J, Thomas CJ, Mock BA. Drug combinations identified by high-throughput screening promote cell cycle transition and upregulate Smad pathways in myeloma. […] Epub 2023 Jun 24. PMID: 37356470; PMCID: PMC10408729.\nSEQUENCE No. (e.g., 1, 2, 3, etc.); […] (e.g., Cells, Incubation, Reagent, etc.); VALUE and DESCRIPTION.\n1; Cells; 5 uL; white, solid bottom 1536-well Greiner assay plate.\n2; Compounds; 23 nL; Kalypsis pin tool (Wako USA) equipped with a 1536-well pin head to transfer to the assay plates.\n3; Incubation; 48 hours; 37C incubation.\n4; Reagent;5uL; CellTiter Glo (Promega).\n5; Detector; 425V; Luminescence; Viewlux PerkinElmer.\nNOTES (numbers refer to Sequence numbers above)\n1. The cell-based screening methods employed in this study were like those previously published. Briefly, the corresponding myeloma cell lines were screened in 1,536-well plates with 500 cells, 5-uL per well for inhibition of cell viability (assessed by measuring ATP levels with CellTiterGlo).\n2. NCATS MIPE 4.0 library of approved and investigational drugs were added using the Kalypsis pin tool. Wells treated with DMSO only for 100% viability and media only wells for 0% viability were used as controls.\n3. The assay plates were covered and incubated for 48 hours in a 37C, 5% CO2 incubator with controlled humidity.\n4. After 48 hours, CellTilter-GloTM luminescent substrate mix (Promega) reagent was added to the assay plate and plates we incubated for 5 min at room temperature.\n5. Signal was measured as median relative luminescence units on a ViewLux (PerkinElmer) multiplate reader.\n[1] Heske CM, Davis MI, Baumgart JT, Wilson K, Gormally MV, Chen L, Zhang X, Ceribelli M, Duveau DY, Guha R, Ferrer M, Arnaldez FI, Ji J, Tran HL, Zhang Y, Mendoza A, Helman LJ, Thomas CJ. Matrix Screen Identifies Synergistic Combination of PARP Inhibitors and Nicotinamide Phosphoribosyltransferase (NAMPT) Inhibitors in Ewing Sarcoma. Clin Cancer Res. 2017 Dec 1;23(23):7301-7311. doi: 10.1158/1078-0432.CCR-17-1121. Epub 2017 Sep 12. PMID: 28899971; PMCID: PMC6636827.", "values": [{"smiles": "N[C@H](CSC(c1ccccc1)(c1ccccc1)c1ccccc1)C(=O)O", "Potency": "18.7 µM (active)"}, {"smiles": "O=c1c(-c2ccc(O)cc2)coc2cc(OC3O[C@H](CO)[C@H](O)[C@H](O)[C@H]3O)cc(O)c12", "note": "(stereo not given in full)", "viability (% of DMSO)": "131% (inactive)"}, {"smiles": "CC(C)(Cc1ccc2ccccc2c1)NC[C@@H](O)COc1cccc(Cl)c1C#N", "viability (% of DMSO)": "147% (inactive)"}, {"smiles": "N#CC1(c2ccc(NC(=O)c3cccnc3NCc3ccncc3)cc2)CCCC1", "viability (% of DMSO)": "120% (inactive)"}, {"smiles": "Clc1ccc(CCC(Cn2ccnc2)Sc2c(Cl)cccc2Cl)cc1", "note": "(stereo not given)", "Potency": "18.7 µM (active)"}, {"smiles": "COc1ccc2c3c1OC1C[C@@H](O)C=C[C@@]31CCN(C)C2", "note": "(stereo not given in full)", "viability (% of DMSO)": "123% (inactive)"}, {"smiles": "CC(C)(C)C(=O)Oc1ccc2c(c1)nc(NC(=O)c1cccc([N+](=O)[O-])c1)n2CCCO", "viability (% of DMSO)": "125% (inactive)"}, {"smiles": "Cc1[nH]c(C=C2C(=O)Nc3ccc(S(=O)(=O)Cc4c(Cl)cccc4Cl)cc32)c(C)c1C(=O)N1CCC[C@H]1CN1CCCC1", "Potency": "2.64 µM (active)"}, {"smiles": "CCn1c(C(=O)N(C2CC2)C2CC2)cc2c3c(ncn3C)c(Nc3cc(C)n(C)n3)nc21", "viability (% of DMSO)": "103% (inactive)"}, {"smiles": "Cc1cnc(C(=O)O)c[n+]1[O-]", "viability (% of DMSO)": "115% (inactive)"}, {"smiles": "c1ccc2c(Cc3c[nH]c4ccccc34)c[nH]c2c1", "Potency": "7.43 µM (active)"}, {"smiles": "N#C[C@H]1C[C@H]2C[C@@H]2N1C(=O)[C@@H](N)C12CC3CC(CC(O)(C3)C1)C2", "viability (% of DMSO)": "122% (inactive)"}, {"smiles": "CC(=O)O[C@]1(C(C)=O)CC[C@@H]2[C@@H]3C[C@H](C)C4=CC(=O)CC[C@]4(C)[C@H]3CC[C@@]21C", "viability (% of DMSO)": "103% (inactive)"}, {"smiles": "CNC1CCC(N(Cc2cccc(-c3ccncc3)c2)C(=O)c2sc3c(F)ccc(F)c3c2Cl)CC1", "note": "(stereo not given)", "Potency": "18.7 µM (active)"}, {"smiles": "COc1ccc(C2CC(c3ccccc3)=NN2c2ccc(S(N)(=O)=O)cc2)cc1", "note": "(stereo not given)", "Potency": "8.33 µM (active)"}, {"smiles": "Cc1ccc([C@@H]2O[C@H](CO)[C@@H](O)[C@H](O)[C@@H]2O)cc1Cc1ccc(-c2ccc(F)cc2)s1", "Potency": "23.5 µM (active)"}, {"smiles": "COc1ccc2c(Oc3ccc(NC(=O)c4c(C)n(CC(C)(C)O)n(-c5ccccc5)c4=O)nc3)ccnc2c1", "viability (% of DMSO)": "109% (inactive)"}, {"smiles": "Cc1ccc(F)c(NC(=O)Nc2ccc(-c3cccc4[nH]nc(N)c34)cc2)c1", "Potency": "10.5 µM (active)"}, {"smiles": "C[C@H](NC(=O)C(=O)Nc1ccccc1C(C)(C)C)C(=O)N[C@@H](CC(=O)O)C(=O)COc1c(F)c(F)cc(F)c1F", "Potency": "3.32 µM (active)"}, {"smiles": "CC(C)(C(=O)NCC(F)(F)C(F)(F)F)C(=O)N[C@@H]1C(=O)Nc2ccccc2-c2ccccc21", "Potency": "1.32 µM (active)"}, {"smiles": "CC(C)(C)OC(=O)N[C@H]1CCCCCC=C[C@@H]2C[C@@]2(C(=O)NS(=O)(=O)C2CC2)NC(=O)[C@@H]2C[C@@H](OC(=O)N3Cc4cccc(F)c4C3)CN2C1=O", "viability (% of DMSO)": "93.9% (inactive)"}, {"smiles": "O=C(Nc1cc(Cl)cc2c1[nH]c1cnccc12)c1cccnc1", "viability (% of DMSO)": "116% (inactive)"}, {"smiles": "CC=CC[C@@H](C)C(=O)[C@H]1C(=O)N[C@@H](C(C)C)C(=O)N(C)CC(=O)N(C)[C@@H](CC(C)C)C(=O)N[C@@H](C(C)C)C(=O)N(C)[C@@H](CC(C)C)C(=O)N[C@@H](C)C(=O)N[C@H](C)C(=O)N(C)[C@@H](CC(C)C)C(=O)N(C)[C@@H](CC(C)C)C(=O)N(C)[C@@H](C(C)C)C(=O)N1C", "Potency": "4.69 µM (active)"}, {"smiles": "CC[C@]1(O)C[C@@H]2CN(CCc3c([nH]c4ccccc34)[C@@](C(=O)OC)(c3cc4c(cc3OC)N(C=O)[C@@H]3C45CCN4CC=C[C@](CC)([C@H]45)[C@@H](OC(C)=O)[C@]3(O)C(=O)OC)C2)C1", "note": "(stereo not given in full)", "viability (% of DMSO)": "108% (inactive)"}, {"smiles": "Cc1nc(N)sc1-c1ccnc(Nc2ccc(N3CCOCC3)cc2)n1", "Potency": "6.62 µM (active)"}, {"smiles": "NC(=O)c1cccc(-c2cc(Nc3ccc(OC(F)(F)F)cc3)ncn2)c1", "Potency": "18.7 µM (active)"}, {"smiles": "COc1ccc2cccc(CCNC(C)=O)c2c1", "viability (% of DMSO)": "110% (inactive)"}, {"smiles": "O=C1C[C@@H](c2ccc(O)cc2)Oc2cc(O)cc(O)c21", "Potency": "0.0118 µM (active)"}, {"smiles": "C=C1C(=O)OC2C=C(C)CCC=C(C)CCC12", "note": "(stereo not given)", "Potency": "20.9 µM (active)"}, {"smiles": "O=C(NOCC(O)CO)c1cc(Br)c(F)c(F)c1Nc1ccc(I)cc1F", "note": "(stereo not given)", "viability (% of DMSO)": "131% (inactive)"}, {"smiles": "CC1(C)CCC2=C(O1)c1ccccc1C(=O)C2=O", "Potency": "3.32 µM (active)"}, {"smiles": "O=C(O)C(O)Cc1ccc(O)c(O)c1", "note": "(stereo not given)", "viability (% of DMSO)": "122% (inactive)"}, {"smiles": "CCNc1cc(NC2CCC(O)CC2)nc(Nc2ccc3c(ccn3Cc3ccccc3)c2)n1", "note": "(stereo not given)", "Potency": "16.6 µM (active)"}, {"smiles": "COc1cc2ncnc(-n3nc(-c4ccccn4)nc3N)c2cc1OC", "Potency": "0.0935 µM (active)"}, {"smiles": "CN1CCN(CCOc2cc(OC3CCOCC3)c3c(Nc4c(Cl)ccc5c4OCO5)ncnc3c2)CC1", "Potency": "16.6 µM (active)"}, {"smiles": "O=c1cc(N2CCOCC2)oc2c(-c3cccc4c3sc3ccccc34)cccc12", "Potency": "18.7 µM (active)"}, {"smiles": "CCCCCN(C)CCC(O)(P(=O)(O)O)P(=O)(O)O", "viability (% of DMSO)": "110% (inactive)"}, {"smiles": "Clc1ccc(C(c2ccc(Cl)cc2)n2cc[n+](CC(OCc3ccc(Cl)cc3Cl)c3ccc(Cl)cc3Cl)c2)cc1", "note": "(stereo not given)", "Potency": "7.43 µM (active)"}, {"smiles": "O=C(NCc1ccncc1)C12C[C@H]3C[C@@H](C1)CC(c1ccc(Cl)cc1)(C3)C2", "Potency": "8.33 µM (active)"}, {"smiles": "Oc1ccc(C2CCN(c3ccnc4ccccc34)CC2)cc1O", "Potency": "18.7 µM (active)"}]}]}
